Test results: PubChem BioAssay (EPA / NIEHS)
The source made the active and inactive calls. The calls were made as follows: active = hit-call score of the fitted dose curve at least 0.9, where 1 is the maximum; inactive = score below 0.9.

Read-out: ABC Transporter (ABCC2), ABCC2 (gene 1244)
Test: LTEA_HepaRG_ABCC2: Life Technologies and Expression Analysis (LTEA) Assay for ABC Transporter (ABCC2) using HepaRG (AID 2283464)
Details: mRNA level, 48 h; actives raise or lower the signal
Outline: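 HepaRG, 48 h post-plating; serum-free induction medium; cpd 8-pt, 100 uM top, half-log, 0.5% DMSO, duplicate, 48 h. Readout: ABCC2 mRNA by qRT-PCR, norm. ACTB/GAPDH/POLR2A. Bidirectional fit vs DMSO baseline.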

SMILES | outcome | AC50
CC1(C)C(=O)N(Br)C(=O)N1Br | inactive | –
CC(=O)OCCC(C)C | inactive | –
CC(=O)c1ccc2c(c1)[C@H](NC(=O)c1ccc(F)cc1)[C@@H](O)C(C)(C)O2 | – | 9.67 µM (active)
O=C(CCCCCCCCc1cccnc1)N1CCC(C=C(c2ccccc2)c2ccccc2)CC1 | inactive | –
Cn1cnc([N+](=O)[O-])c1Sc1ncnc2nc[nH]c12 | inactive | –
C1=CCCC=CCCC=CCC1 | inactive | –
O=c1[nH]c2ccc(S(=O)CCN3CCC(Cc4ccc(F)cc4)CC3)cc2o1 (centres undefined) | – | 50 µM (active)
Cn1c(=O)c2c(ncn2C)n(C)c1=O | inactive | –
O=C1OC(=O)C2C3C=CC(C3)C12 (centres undefined) | inactive | –
CC(C)=CCCC(C)CCO (centres undefined) | inactive | –
Cn1c(=O)cc(Oc2ccc(F)cc2F)c2cnc(NCC(C)(C)O)nc21 | inactive | –
CC(C)CC(C)(O)C#CC(C)(O)CC(C)C (centres undefined) | inactive | –
Clc1nc(Cl)c(Cl)c(Cl)c1Cl | inactive | –
COC(=O)c1c(Cl)c(Cl)c(C(=O)OC)c(Cl)c1Cl | inactive | –
CCn1nc(Cc2ccccc2)cc1C1CCN(C[C@H]2C[C@H](N(C)[C@@H](C(=O)O)C(C)C)C[C@@H]2c2cccc(F)c2)CC1 | inactive | –
CCC(C)(C)C(=O)O[C@H]1C[C@@H](C)C=C2C=C[C@H](C)[C@H](CC[C@@H]3C[C@@H](O)CC(=O)O3)[C@H]21 | inactive | –
CCCC(=O)OCC | inactive | –
CC(C)CCCCCCOC(=O)c1ccc(C(=O)OCCCCCCC(C)C)c(C(=O)OCCCCCCC(C)C)c1 | inactive | –
C[C@](N)(Cc1ccc(O)c(O)c1)C(=O)O | inactive | –
